HepG2 viability – counter-screen for TGF-b inhibitors: cytotoxicity in HepG2 cells. HepG2 CAGA-GFP viability, ATP luminescence, 18 h. Potency, µM (series often up to 46.1 µM), for inactives: top-dose activity change, negative = cytotoxicity, usual class: cytotoxic. AID 588856. 0.76% of 410,000 active; note: potency is the fitted concentration of half-maximal effect
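CellTiter-Glo luminescence gave cytotoxicity after 18 hours at 37 degrees C. The cells were HepG2 CAGA-GFP in 1% FBS DMEM, stimulated with 500 pg/mL TGF-beta after compound addition. %Activity was normalised to no-cell wells (complete cell-killing) and DMSO (no toxicity), and curves were fitted and classified.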
TGFb SMAD3 inh – inhibitors of TGF-b signaling; 1.2% of 410,000 active; HepG2 CAGA-GFP TGF-b/SMAD3 reporter, GFP fluorescence, 18 h; TGF-beta stimulated, 500 pg/mL final; Potency, µM (highest dose often 46.1 µM), inactives show at the highest dose activity, negative = inhibition, usual class: inhibitors; AID 588855; note: potency is the fitted concentration of half-maximal effect; % is set by controls: 0 for no effect and ±100 for the full control effect; nearly all actives have a fitted effect of over 65% in size
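HEPG2 CAGA-GFP, 1000 cells/well; 2 h settle, 37 C; cpd via pin tool; TGF-b 500 pg/mL final; 18 h, 37 C; GFP imaging ex488/em500-530; %Activity normalised to -TGF-b and +DMSO controls; CRC fit, curve class.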
D3 antag – blocks the human D3 dopamine receptor; D3R cells, DiscoveRx beta-arrestin luminescence, antagonist mode; active compounds read low; max response, negative = inhibition, %; 2.5% of 360,000 active; AID 652054; in the data active = max response below about -50%; inconclusive = no clear call, values can overlap the other calls; note: % is set by controls: 0 for no effect and ±100 for the full control effect
Target sequence (P35462 whole entry, looked up): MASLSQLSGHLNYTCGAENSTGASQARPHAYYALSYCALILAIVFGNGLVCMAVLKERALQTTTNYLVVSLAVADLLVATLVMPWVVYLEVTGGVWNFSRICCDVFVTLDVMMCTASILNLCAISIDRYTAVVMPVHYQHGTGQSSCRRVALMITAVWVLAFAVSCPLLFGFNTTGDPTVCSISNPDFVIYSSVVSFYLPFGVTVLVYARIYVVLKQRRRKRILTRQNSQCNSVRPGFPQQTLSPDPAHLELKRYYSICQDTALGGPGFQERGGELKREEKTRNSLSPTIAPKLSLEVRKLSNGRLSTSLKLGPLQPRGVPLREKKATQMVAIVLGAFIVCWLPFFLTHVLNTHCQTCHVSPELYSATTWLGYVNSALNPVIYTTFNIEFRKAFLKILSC
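Cells expressing the human receptor were seeded at 1500 cells/well, incubated overnight at 37 degrees C in 5% CO2, then exposed to library compounds with dopamine controls for 90 minutes at 37 degrees C before luminescent detection.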
ATXN viability – viability counter-screen for ATXN expression inhibitors | 0.49% of 400,000 active | Potency, µM (top dose mostly 56.7 µM), most hits filed as cytotoxic | S2 cells (HEK-293 line with an ATXN2-luciferase reporter) viability, CellTiter-Fluor protease fluorescence, 24 h; note: potency is the fitted concentration of half-maximal effect; nearly all actives have a fitted effect of over 40% in size
DRD3 agonist – activates the human D3 dopamine receptor; 0.58% of 410,000 active; AID 652048; max activation, %; P35462; D3R DiscoveRx beta-arrestin cells, luminescence, 90 min; in the data active = max activation above about 30%; note: 0% is about no effect
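Agonist-mode cell screen: cells plated at 1500/well and incubated overnight at 37 °C, then exposed to library compounds for 90 min at 37 °C. Detection reagent was added for 30–60 min at room temperature, and luminescence was read.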
ATXN2 expr inh – reduces ATXN2 reporter expression in HEK-293 cells; HEK-293 ATXN2-luciferase reporter, luminescence, 24 h; Potency, µM (doses to about 57 µM), inactives show top-dose activity change, negative = inhibition, usual class: inhibitors; 0.72% of 360,000 active; AID 1745845; note: potency is the fitted concentration of half-maximal effect; % is set by controls: 0 for no effect and ±100 for the full control effect; nearly all actives have a fitted effect of over 55% in size
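ATXN2-luciferase reporter cells (luciferase flanked by upstream and downstream ATXN2 gene portions) were treated 24 h at 37 °C with compounds at up to 57 uM. SteadyGlo luminescence gave expression; GF-AFC fluorescence gave viability.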
Active calls of the source: *; i = inactive; ? = inconclusive; . = no result shown. Sampled rows, rich in hits. Any-hit rate of the full collection: about 4.8%. Unless noted, calls come from the whole dose curve; as a rule, active = well fitted curve in the direction sought with a large enough effect; inconclusive = small, poorly fitted or top-dose-only effect, or another doubt; inactive = no such curve, though single readings can be large; an effect the other way counts as inactive or inconclusive.

SMILES | HepG2 viability | TGFb SMAD3 inh | D3 antag | ATXN viability | DRD3 agonist | ATXN2 expr inh
N#CC1=C(N)OC2=C(CC/C2=C\c2ccccc2)C1c1ccccc1 (configuration not stated) | -1.4% | 66.4% | -0.5 | . | 1.1 | 13.0%
COc1ccccc1-c1nc(S(=O)(=O)c2ccccc2)c(N2CCC(C)CC2)o1 | -2.4% | ? | . | ? | 7.9 | -21.8%
CCOc1cc(Br)cc(/C=C2\SC(=Nc3ccccc3)NC2=O)c1O | -81.6% | 10µM* | -18.1 | ? | -12.2 | .
Cc1c(C(=O)NCC2(N3CCOCC3)CCCCCC2)cnn1-c1nccc(-c2ccccc2F)n1 | . | . | . | i | . | .
CCCCn1c(=O)c2oc3ccccc3c2n(CC(=O)Nc2cc(C)ccc2C)c1=O | 5.1% | -9.9% | . | . | 4.0 | .
CCOc1cc(OCC)cc(C(=O)Nc2cccc(-c3nc4ccccc4[nH]3)c2)c1 | 14.1µM* | ? | . | ? | -0.3 | -35.2%
CCNC(=S)N/N=C1\CCCCc2ccccc21 | 8.2% | -4.0% | -6.2 | i | 0.0 | 5.1%
CC(=O)O[C@@H]1CC2CCC1(C)C2(C)C (some centres not stated) | . | . | . | . | 8.2 | .
C=CCn1c(=O)/c(=C/c2ccc(O)cc2)s/c1=C(/C#N)c1nnc2n1CCCCC2 | -4.6% | 5.2% | -14.2 | i | -12.0 | -26.6%
CCSc1nn(CC(=O)Nc2cccc(CC)c2)c(N)c1S(=O)(=O)c1ccccc1 | -38.6% | 11.2µM* | . | ? | 0.7 | ?
CCN(CC)c1ccc(C(=C2C=CC(=[N+](CC)CC)C=C2)c2ccc(N(CC)CC)cc2)cc1 | 11.2µM* | 2.24µM* | -18.6 | . | -9.8 | ?
COc1ccc(-n2c(CNC(=O)c3cccc4ccccc34)nnc2SC)cc1 | . | . | . | i | . | .
Cc1ncc2c(c1CNC(=O)c1ccccc1F)CCN(C(=O)c1[nH]c3ccc(Cl)cc3c1C)C2 | . | . | . | i | . | .
Cc1cc(Br)ccc1OCCOCCN1CCCC1 | -9.3% | 3.6% | -73.1* | i | -21.7 | .
Cc1c(C(=O)Nc2cccc(C#N)c2)sc2nc3n(c(=O)c12)CCCCC3 | -20.5% | -16.0% | . | . | 2.2 | .
COC(=O)c1cccc(-c2cc(Cl)c3c(c2)CC(CNC(=O)c2cccnc2)O3)c1 (configuration not stated) | . | . | . | i | . | .
COc1ccc(CC2(CO)CCN(Cc3cnn(-c4ccccc4OC)c3)CC2)cc1 | -15.4% | -6.8% | -88.8* | i | -18.6 | .
CCCCCCNCc1ccc(Br)cc1 | -25.2% | -1.8% | -66.1* | i | -34.2 | -12.8%
CCOc1ccc(C(=O)NCCc2csc(-c3ccc(C(F)(F)F)cc3)n2)cc1OCC | -1.4% | 0.0% | . | . | 3.5 | .
C=CCNC(=O)CN1CCN(C(c2ccccc2)c2ccccc2)CC1 | -1.3% | -7.4% | -0.8 | i | -24.8 | -4.7%
COc1ccc(-c2cc(C(F)(F)F)nc(SCC(=O)N3CCCCC3)n2)cc1 | 4.1% | ? | . | i | -11.0 | -11.6%
OCC1(CCc2ccccc2)CCCN(C/C=C/c2ccccc2)C1 (configuration not stated) | -27.4% | -12.5% | -68.2* | i | -23.0 | -19.4%
CCOC(=O)c1ccc(NC(=O)C2CC(O)CN2S(=O)(=O)c2ccc(C)cc2)cc1 (configuration not stated) | -14.4% | -3.4% | -54.5* | i | -17.9 | -10.7%
Cc1ccc(-n2c(SCC(=O)Nc3cccc(Cl)c3)nc3n[nH]c(C)c3c2=N)cc1 | 12.6µM* | 1.78µM* | . | . | -4.1 | .
CSC(=Nc1ccccc1)N=C(SCc1ccccc1)N(C)C | 7.08µM* | 5.62µM* | -84.4* | 9.47µM* | -13.4 | ?
SMILES | HepG2 viability | TGFb SMAD3 inh | D3 antag | ATXN viability | DRD3 agonist | ATXN2 expr inh
O=C(NCc1nnnn1-c1ccc(F)c(F)c1)c1ccc2ccccc2c1 | -13.5% | -1.5% | -11.2 | i | -11.9 | -4.8%
CCC1(C2CCN(C(=O)c3ccc(C)cc3C)CC2)NC(=O)N(CCc2scnc2C)C1=O (configuration not stated) | . | . | . | i | . | .
Cc1c(C(=O)NCc2ccc(F)cc2)sc2ncnc(NCC3CCCO3)c12 (configuration not stated) | . | . | . | i | . | .
COc1ccc(N2CCN(C(=O)CN3CCSc4ccccc43)CC2)cc1 | -3.5% | -5.2% | . | i | 1.3 | -6.6%
Cn1c(=O)oc2cc(S(=O)(=O)NCCN3CCN(c4ccccc4F)CC3)ccc21 | -0.6% | -2.6% | -54.5* | i | 11.1 | 4.6%
S=C(NCc1cccs1)Nc1cc(Cl)cc(Cl)c1 | -48.3% | 22.4µM* | 3.3 | ? | 0.7 | ?
CC(=O)Nc1ccc(-c2ccnc3c2CC(C)(C(=O)Nc2cccc(Oc4ccccc4)c2)O3)cc1 (configuration not stated) | -15.5% | -29.4% | -66.2* | ? | -19.4 | -23.4%
CC(C)c1ccc(Nc2ncnc3c2nc2n3CCCC2)cc1 | -36.3% | -33.7% | . | . | 9.7 | .
CCCC(=O)NC(c1ccccc1Cl)c1ccc2cccnc2c1O (configuration not stated) | -3.3% | ? | -17.6 | i | 12.8 | 3.16µM*
COc1ccc(NC(=O)CN2CCC(C(=O)c3ccc(C)cc3)CC2)c(OC)c1 | -4.0% | 18.1% | -71.0* | ? | -19.0 | -17.7%
CCN(CC)S(=O)(=O)c1ccc(N=Nc2c(C)[nH]n(C(N)=S)c2=O)cc1 | -10.4% | -18.2% | -93.1* | i | 9.3 | 10.3%
O=C(NCCCN1CCN(c2cccc(Cl)c2)CC1)c1cnn(-c2ccc(F)cc2)c1-n1cccc1 | 10µM* | ? | . | ? | -8.3 | 35.5µM*
CCn1cc(C(=O)N2CCN(c3cccc(Cl)c3)CC2)c(=O)c2cc(S(=O)(=O)N3CCOCC3)ccc21 | -11.5% | -33.0% | . | i | -12.1 | 0.5%
Cn1nnnc1Sc1ncnc2scc(-c3ccccc3Br)c12 | -18.7% | ? | . | ? | . | 25.1µM*
Cc1ccc(-c2[nH]c3ccccc3c2C(C[N+](=O)[O-])c2ccco2)cc1 (configuration not stated) | 15.8µM* | ? | -14.5 | i | -5.6 | 0.0%
Cc1ccc(C(C)C)c(OCC(=O)Nc2cccc(-c3nc4ncccc4o3)c2)c1 | 6.1% | 0.8% | . | 20µM* | 8.5 | ?
COC(=O)[C@@H](NC(=O)Nc1cccc(Br)c1)C(C)C | 4.2% | -15.5% | -19.1 | i | -14.6 | -0.5%

Assay outcomes: PubChem BioAssay, National Center for Advancing Translational Sciences (NCATS)
